# Values joined by “and” are separate entries in the source; they are usually repeats but may differ in a detail not shown here. Identical values can stand only once. Counter-ions that a name gives are not always drawn.
# Experiments:
# Experiment in all cases: cell viability relative to vehicle control; higher = less cytotoxic
# Conditions in all cases: 10 µM
# K562 = test system: K562
# How it was run: (§1)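 Each screen used CRISPR-edited mutant and wild-type clones from four leukaemia lines. Compounds were acoustically dispensed at a single 10 µM dose, and CellTiter-Glo luminescence was read after 48 h with the supernatant first removed. Viability was analysed in Genedata Screener and given as percent of the on-plate vehicle control.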
# MARIMO = test system: MARIMO
# How it was run: as §1
# MOLM14 = test system: MOLM14
# How it was run: as §1
# OCI-AML2 = test system: OCI-AML2
# How it was run: as §1
Structure (SMILES),cell viability (K562; SRSF2 genotype: SRSF2 P95H/wt),cell viability (K562; SRSF2 genotype: SRSF2 wt/wt) [%],cell viability (MARIMO; SRSF2 genotype: SRSF2 P95H/wt) [%],cell viability (MARIMO; SRSF2 genotype: SRSF2 wt/wt) [%],cell viability (MOLM14; SRSF2 genotype: SRSF2 P95H/wt) [%],cell viability (MOLM14; SRSF2 genotype: SRSF2 wt/wt) [%],cell viability (OCI-AML2; SRSF2 genotype: P95H/wt) [%],cell viability (OCI-AML2; SRSF2 genotype: wt/wt) [%]
O=c1cc(-c2ccc(OC3OC(CO)C(O)C(O)C3O)cc2)oc2c(C3OC(CO)C(O)C(O)C3O)c(O)cc(O)c12 (stereo not given) [4'-O-Glucosylvitexin],97% and 102%,101,97.3,91.7,99.6,99,97.4,96.8
CC(=O)O[C@H](CC(=O)O)C[N+](C)(C)C [O-Acetyl-L-carnitine hydrochloride],112% and 110%,110,110,110,101,108,105,104
CCCCCOC(=O)Nc1nc(=O)n([C@@H]2O[C@H](C)[C@@H](O)[C@H]2O)cc1F [Capecitabine (Xeloda)],102% and 99.8%,104,99.7,108,101,101,92.8,99.2
CCCCCCCCCCCC1=C(O)C(=O)C=C(O)C1=O [Embelin],91.7% and 88.2%,85.5,90.3,98.8,90.9,91.9,89.3,94.6
CC(C)=CCC[C@](C)(O[C@@H]1O[C@H](CO[C@@H]2O[C@H](CO)[C@@H](O)[C@H](O)[C@H]2O)[C@@H](O)[C@H](O)[C@H]1O)[C@H]1CC[C@]2(C)[C@@H]1[C@H](O)C[C@@H]1[C@@]3(C)CC[C@H](O[C@@H]4O[C@H](CO)[C@@H](O)[C@H](O)[C@H]4O)C(C)(C)[C@@H]3CC[C@]12C [Gypenoside XVII],112% and 100%,109,108,103,110,106,106,106
O=C(c1ccc(/C=C/c2n[nH]c3ccccc23)cc1)N1CCNCC1,42.2% and 62.9%,27.7,38.9,36.2,2.78,7.69,7.33,14.9
COC(=O)[C@]12CCC(C)(C)C[C@H]1[C@H]1C(=O)C=C3[C@@]4(C)C=C(C#N)C(=O)C(C)(C)[C@@H]4CC[C@@]3(C)[C@]1(C)CC2 [Bardoxolone Methyl],2.03% and 0.75%,1.02,0.23,0.28,0.15,0.13,0.19,0.13
CC(C)(C)c1cnc(CSc2cnc(NC(=O)C3CCNCC3)s2)o1,24.3% and 35.5%,27.3,9.12,4.42,3.75,0.63,4.54,18.1
CC(=O)Oc1ccc2c(c1)Oc1cc(OC(C)=O)ccc1C21OC(=O)c2cc(C(=O)ON3C(=O)CCC3=O)ccc21.CC(=O)Oc1ccc2c(c1)Oc1cc(OC(C)=O)ccc1C21OC(=O)c2ccc(C(=O)ON3C(=O)CCC3=O)cc21,90.8% and 93.8%,99.6,98.1,77.4,92.8,63.6,75.5,77.9
N#Cc1cnc(Nc2cc(NC[C@H]3CNCCO3)c(C(F)(F)F)cn2)cn1,19% and 24.2%,13.3,44.5,54.4,16.4,10.3,14.5,14.1
Cc1c(C(=O)NN2CCCCC2)nn(-c2ccc(Cl)cc2Cl)c1-c1ccc(Cl)cc1,81.6% and 88%,74.5,93.7,93,88.5,87,91.8,90.9
COc1ccc([C@@H]2CC(=O)c3c(O)cc(O[C@@H]4O[C@H](CO[C@@H]5O[C@@H](C)[C@H](O)[C@@H](O)[C@H]5O)[C@@H](O)[C@H](O)[C@H]4O)cc3O2)cc1O [Hesperidin],105% and 115%,111,107,109,109,113,112,97.2
CCC1=C(C)CN(C(=O)NCCc2ccc(S(=O)(=O)NC(=O)N[C@H]3CC[C@H](C)CC3)cc2)C1=O [Glimepiride],101% and 82.6%,93.7,91.7,116,94.6,92.4,97.3,105
Cc1cccc(C#Cc2ccccc2)n1,97.1% and 102%,104,102,94.5,111,110,89.3,87.5
CCCNC[C@]1(O)[C@H](C)O[C@@H](O[C@H]2[C@H](C)[C@@H](O[C@@H]3O[C@H](C)C[C@H](N(C)C)[C@H]3O)[C@](C)(O)C[C@@H](C)CN[C@H](C)[C@@H](O)[C@](C)(O)[C@@H](CC)OC(=O)[C@@H]2C)C[C@@]1(C)OC [Tulathromycin A],101% and 105%,104,101,107,100,106,99.9,99
CC12CCC(O)CC1=CCC1C2CCC2(C)C(C(O)CC(O)(C(F)(F)F)C(F)(F)F)CCC12 (stereo not given),86.1% and 93.4%,98.3,97,90.3,76.7,91.8,71.3,76.3
NC(=O)c1cnc(N[C@@H]2CCCC[C@@H]2N)nc1Nc1cccc(-n2nccn2)c1,16.9% and 18.1%,15.9,16,12.6,2.43,1.83,0.51,3.84
OCC(O)C(O)C(O)C(O)CO (stereo not given) [Dulcitol],102% and 104%,99.7,105,107,99.9,106,105,103

Structure (SMILES),cell viability (K562; SRSF2 genotype: SRSF2 P95H/wt),cell viability (K562; SRSF2 genotype: SRSF2 wt/wt) [%],cell viability (MARIMO; SRSF2 genotype: SRSF2 P95H/wt) [%],cell viability (MARIMO; SRSF2 genotype: SRSF2 wt/wt) [%],cell viability (MOLM14; SRSF2 genotype: SRSF2 P95H/wt) [%],cell viability (MOLM14; SRSF2 genotype: SRSF2 wt/wt) [%],cell viability (OCI-AML2; SRSF2 genotype: P95H/wt) [%],cell viability (OCI-AML2; SRSF2 genotype: wt/wt) [%]
COc1ccc(-n2c(C)c([N+](=O)[O-])c3ccc(O)cc32)cc1,97.5% and 95.4%,94,99.2,108,93.6,98.2,73.1,80.2
Cc1ncc(COP(=O)(O)O)c(C=O)c1O [Pyridoxal phosphate],103% and 104%,105,100,106,100,106,103,110
C[C@@]12CC[C@@H]3[C@@](CC[C@H]4[C@@]3(C)CCC[C@@]4(C)C(=O)O)(CC1=O)C2 [Iso-Steviol],100% and 92.9%,96.7,99.4,107,95,94.7,88.3,101
CC(=O)OC(CC(C)C1=C2CC(O)C3C4(C)CCC(=O)C(C)(C)C4CCC3(C)C2(C)CC1)C1OC1(C)C (stereo not given) [Alisol B Acetate],81.3% and 84.2%,87.8,68.4,55.6,72.8,87.8,64.1,68.6
COc1ccc2c(c1)[C@]1(C[C@H]1c1ccc3c(/C=C/c4ccc(CN5C[C@@H](C)O[C@@H](C)C5)cc4)n[nH]c3c1)C(=O)N2,13.4% and 27.5%,17.7,30.9,29.3,14.5,10.7,11.6,20.3
Cc1cc(NC(=O)Nc2ccc(N(C)C)cc2)c2cc(F)cc(F)c2n1,89.9% and 95.8%,93.1,98.3,109,102,105,83.8,94.9
CN1CCC(CNc2ccc3ncc(-c4cccc(OC(F)(F)F)c4)n3n2)CC1 [SGI-1776 free base],1.35% and 1.49%,2.08,0.84,2.75,0.45,0.48,0.42,0.66
Cc1cc(=O)oc2cc(O)ccc12 [4-Methylumbelliferone (4-MU)],107% and 96.8%,99.6,98.5,96.7,102,102,100,99.9
COc1ccc(C[C@H](N)C(=O)N[C@H]2[C@@H](O)[C@H](n3cnc4c(N(C)C)ncnc43)O[C@@H]2CO)cc1 [Puromycin 2HCl],1.95% and 1.45%,1.55,1.69,0.77,0.25,0.31,0.26,0.49
CC(=N)NCc1cccc(CN)c1,103% and 97.3%,91.8,96.3,100,95.6,97.8,95.4,101
Cn1cnc(-c2cc3nccc(Oc4ccc(NC(=S)NC(=O)Cc5ccccc5)cc4F)c3s2)c1,80.4% and 84.1%,71.9,87.8,105,23.3,15.3,49.2,58.8
"COc1cc(/C=C/C(=O)OC[C@H]2O[C@H](O[C@]3(CO)O[C@H](CO)[C@@H](O)[C@@H]3OC(=O)/C=C/c3cc(OC)c(O)c(OC)c3)[C@H](O)[C@@H](O)[C@@H]2O)cc(OC)c1O [3,6'-Disinapoyl sucrose]",106% and 103%,101,106,109,112,105,102,105
C[C@]12C[C@@H](O)[C@@H]3C[C@@]1(O[C@@H]1O[C@H](CO)[C@@H](O)[C@H](O)[C@H]1O)[C@@]3(COC(=O)c1ccccc1)C(=O)O2 [Albiflorin],103% and 108%,107,96.9,94.5,104,98.4,98.3,92.9
C#C[C@]1(O)CC[C@H]2[C@@H]3CCC4=CC(=O)CC[C@@H]4[C@H]3C(=C)C[C@@]21CC [Etonogestrel],82.9% and 75.4%,80.4,78.6,88.8,84.9,89.9,88,88.3
COc1c(N2CCNC(C)C2)c(F)cc2c(=O)c(C(=O)O)cn(C3CC3)c12 (stereo not given) [Gatifloxacin],97.2% and 103%,108,112,108,102,101,104,100
NC(=O)/C(=C/n1cnc(-c2cc(C(F)(F)F)cc(C(F)(F)F)c2)n1)c1cncnc1,3.74% and 12.7%,11.3,15.4,17.5,0.67,0.57,1.55,4.56
COc1c(O)cc2c(c1O)[C@@H]1O[C@H](CO)[C@@H](O)[C@H](O)[C@H]1OC2=O [Bergenin (Cuscutin)],100% and 84%,86.1,89.2,99,85.6,91.9,91,94.1

# Reference: the supplement of paper PMC10981050
